Test in all cases: DAPPL (digital affinity profiling via proximity ligation, sequencing); 10 mM Tris-HCl pH 7.5, 50 mM NaCl, 1 mM DTT, 4% glycerol, room temperature, 30 min; GST-TFs on glutathione beads, 16-mer random dsDNA library, 0.1% formaldehyde crosslink after washing; high values mean tight binding
In assay [1] the target is T1, FEV (Homo sapiens, UniProt Q99581 1-238).
T1 sequence: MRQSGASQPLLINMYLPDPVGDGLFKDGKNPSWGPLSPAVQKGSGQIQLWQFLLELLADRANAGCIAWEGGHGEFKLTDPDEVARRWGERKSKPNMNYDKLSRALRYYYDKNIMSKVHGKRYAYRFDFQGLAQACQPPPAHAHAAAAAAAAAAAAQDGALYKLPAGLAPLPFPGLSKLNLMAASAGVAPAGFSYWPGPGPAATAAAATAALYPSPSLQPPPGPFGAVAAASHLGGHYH
The note with it: protein: recombinant; tags: N-terminal GST; dsDNA, one strand shown. The method in brief: (§1)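 Pools were built from human transcription factors expressed in yeast as GST fusions, captured on glutathione beads and DNA-barcoded, along with a tag-only sample. Incubation with 200 nmole of a 16-mer random double-stranded DNA library lasted 30 min at room temperature in Tris/NaCl/DTT/glycerol buffer, and was followed by washing, 0.1% formaldehyde crosslinking, proximity ligation, PCR amplification and Illumina NextSeq500 sequencing. Binding signal is the quotient of each hexamer's read frequency for a factor and its frequency for the tag-only sample.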

The target of assay [2] is ETV5 (Homo sapiens, UniProt P41161 1-510). Particulars: protein: recombinant; tags: N-terminal GST; dsDNA, one strand shown. The gist of the method: as §1
In assay [3] the target is HSF1 (Homo sapiens, UniProt Q00613 1-529). The note with it: protein: recombinant; tags: N-terminal GST; chain copies: 3; dsDNA, one strand shown. The method in brief:
as §1

In assay [4] the target is T2, SPIC (Homo sapiens, UniProt Q8N5J4 1-248).
T2 sequence: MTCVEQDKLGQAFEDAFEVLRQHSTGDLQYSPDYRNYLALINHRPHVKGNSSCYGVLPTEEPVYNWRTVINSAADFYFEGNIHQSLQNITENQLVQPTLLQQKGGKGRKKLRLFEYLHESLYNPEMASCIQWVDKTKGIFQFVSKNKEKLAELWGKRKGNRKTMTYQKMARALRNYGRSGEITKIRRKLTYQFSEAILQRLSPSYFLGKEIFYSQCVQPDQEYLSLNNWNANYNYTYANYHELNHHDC
The note with it: protein: recombinant; tags: N-terminal GST; dsDNA, one strand shown. The gist of the method:
as §1

The target in assay [5] is ELF4 (Homo sapiens, UniProt Q99607 1-663). Particulars: protein: recombinant; tags: N-terminal GST; dsDNA, one strand shown. The method in brief:
as §1

Assay [6] deals with T3, ELK4 (Homo sapiens, UniProt P28324-2 1-405).
T3 sequence: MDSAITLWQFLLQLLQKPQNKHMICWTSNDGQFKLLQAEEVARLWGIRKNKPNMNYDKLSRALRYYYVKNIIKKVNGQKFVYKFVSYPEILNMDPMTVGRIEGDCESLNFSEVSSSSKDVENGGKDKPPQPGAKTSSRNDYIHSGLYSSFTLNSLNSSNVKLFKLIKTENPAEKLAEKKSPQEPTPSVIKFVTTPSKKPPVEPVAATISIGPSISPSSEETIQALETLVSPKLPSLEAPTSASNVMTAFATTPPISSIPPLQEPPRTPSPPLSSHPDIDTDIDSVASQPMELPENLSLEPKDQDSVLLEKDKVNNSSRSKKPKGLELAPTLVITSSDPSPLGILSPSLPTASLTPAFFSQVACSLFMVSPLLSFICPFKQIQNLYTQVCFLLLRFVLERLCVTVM
Particulars: protein: recombinant; tags: N-terminal GST; dsDNA, one strand shown. The method in brief: as §1

Assay [7] deals with T4, ETV2 (Homo sapiens, UniProt O00321 1-342).
T4 sequence: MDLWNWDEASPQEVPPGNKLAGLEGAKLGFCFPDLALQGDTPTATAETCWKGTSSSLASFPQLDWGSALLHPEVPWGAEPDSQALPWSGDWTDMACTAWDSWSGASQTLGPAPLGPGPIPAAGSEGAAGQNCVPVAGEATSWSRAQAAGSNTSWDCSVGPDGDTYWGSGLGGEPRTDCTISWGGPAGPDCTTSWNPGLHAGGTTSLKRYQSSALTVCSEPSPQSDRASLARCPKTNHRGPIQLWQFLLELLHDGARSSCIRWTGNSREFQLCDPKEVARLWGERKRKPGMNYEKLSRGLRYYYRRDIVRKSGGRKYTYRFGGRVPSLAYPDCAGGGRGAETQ
The note with it: protein: recombinant; tags: N-terminal GST; dsDNA, one strand shown. The gist of the method:
as §1

Assay [8] has as its target T5, ELF3 (Homo sapiens, UniProt P78545 1-371).
T5 sequence: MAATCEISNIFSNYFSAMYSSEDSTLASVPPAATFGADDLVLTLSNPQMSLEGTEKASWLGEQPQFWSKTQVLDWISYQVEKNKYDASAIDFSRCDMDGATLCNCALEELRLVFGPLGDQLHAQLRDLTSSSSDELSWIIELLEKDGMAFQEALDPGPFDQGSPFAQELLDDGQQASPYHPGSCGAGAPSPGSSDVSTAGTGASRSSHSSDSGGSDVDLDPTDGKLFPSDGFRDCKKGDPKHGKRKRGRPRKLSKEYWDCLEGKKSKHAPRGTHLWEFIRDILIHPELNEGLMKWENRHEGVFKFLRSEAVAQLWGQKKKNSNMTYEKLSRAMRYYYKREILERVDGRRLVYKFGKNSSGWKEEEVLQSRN
Particulars: protein: recombinant; tags: N-terminal GST; dsDNA, one strand shown. The gist of the method:
as §1

For assay [9], the target named is CRX (Homo sapiens, UniProt O43186 1-299). Particulars: protein: recombinant; tags: N-terminal GST; dsDNA, one strand shown. The method in brief:
as §1

Assay [10] addresses ETV1 (Homo sapiens, UniProt P50549 1-477). The note with it: protein: recombinant; tags: N-terminal GST; dsDNA, one strand shown. The method in brief:
as §1

The target in assay [11] is T6, ERF (Homo sapiens, UniProt P50548 1-548).
T6 sequence: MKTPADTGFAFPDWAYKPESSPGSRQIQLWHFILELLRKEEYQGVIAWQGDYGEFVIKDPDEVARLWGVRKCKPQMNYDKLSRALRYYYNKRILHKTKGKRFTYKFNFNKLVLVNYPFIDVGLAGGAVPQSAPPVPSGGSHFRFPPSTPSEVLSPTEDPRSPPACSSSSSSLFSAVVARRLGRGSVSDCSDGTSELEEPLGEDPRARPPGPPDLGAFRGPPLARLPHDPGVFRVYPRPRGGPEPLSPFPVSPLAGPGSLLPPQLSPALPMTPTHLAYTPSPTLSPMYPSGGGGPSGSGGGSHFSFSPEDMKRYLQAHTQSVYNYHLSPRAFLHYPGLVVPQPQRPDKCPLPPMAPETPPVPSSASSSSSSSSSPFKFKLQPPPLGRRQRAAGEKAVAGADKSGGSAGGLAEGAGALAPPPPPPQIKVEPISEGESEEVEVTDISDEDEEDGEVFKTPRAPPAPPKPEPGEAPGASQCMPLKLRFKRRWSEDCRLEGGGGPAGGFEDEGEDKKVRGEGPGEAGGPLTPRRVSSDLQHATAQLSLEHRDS
The note with it: protein: recombinant; tags: N-terminal GST; dsDNA, one strand shown. The method in brief:
as §1

In assay [12] the target is T7, ETV3L (Homo sapiens, UniProt Q6ZN32 1-361).
T7 sequence: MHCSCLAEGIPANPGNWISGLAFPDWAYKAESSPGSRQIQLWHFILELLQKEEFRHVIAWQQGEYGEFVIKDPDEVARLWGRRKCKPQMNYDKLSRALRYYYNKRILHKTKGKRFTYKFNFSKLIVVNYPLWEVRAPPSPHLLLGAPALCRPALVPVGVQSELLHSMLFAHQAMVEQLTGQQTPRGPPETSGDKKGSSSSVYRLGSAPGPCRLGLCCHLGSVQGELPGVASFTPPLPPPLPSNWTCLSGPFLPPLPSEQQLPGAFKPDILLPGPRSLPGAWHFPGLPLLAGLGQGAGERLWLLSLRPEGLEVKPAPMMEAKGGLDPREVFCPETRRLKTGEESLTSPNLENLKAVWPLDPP
The note with it: protein: recombinant; tags: N-terminal GST; dsDNA, one strand shown. The gist of the method: as §1

The target in assay [13] is T8, ETS2 (Homo sapiens, UniProt P15036 1-469).
T8 sequence: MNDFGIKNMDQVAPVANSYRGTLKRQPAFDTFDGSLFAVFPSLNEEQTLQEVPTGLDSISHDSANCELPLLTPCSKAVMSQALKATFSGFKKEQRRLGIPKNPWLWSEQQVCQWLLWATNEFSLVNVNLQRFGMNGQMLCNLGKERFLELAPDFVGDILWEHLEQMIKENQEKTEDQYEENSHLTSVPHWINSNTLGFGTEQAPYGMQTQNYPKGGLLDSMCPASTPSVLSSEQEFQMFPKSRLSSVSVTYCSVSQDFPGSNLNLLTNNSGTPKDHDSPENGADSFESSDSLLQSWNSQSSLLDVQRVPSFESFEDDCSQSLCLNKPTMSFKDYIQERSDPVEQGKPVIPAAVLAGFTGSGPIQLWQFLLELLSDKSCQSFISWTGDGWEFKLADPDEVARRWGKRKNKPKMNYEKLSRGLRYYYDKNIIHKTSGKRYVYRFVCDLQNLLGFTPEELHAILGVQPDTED
Particulars: protein: recombinant; tags: N-terminal GST; dsDNA, one strand shown. The gist of the method:
as §1

Assay [14] addresses T9, SPDEF (Homo sapiens, UniProt O95238 1-335).
T9 sequence: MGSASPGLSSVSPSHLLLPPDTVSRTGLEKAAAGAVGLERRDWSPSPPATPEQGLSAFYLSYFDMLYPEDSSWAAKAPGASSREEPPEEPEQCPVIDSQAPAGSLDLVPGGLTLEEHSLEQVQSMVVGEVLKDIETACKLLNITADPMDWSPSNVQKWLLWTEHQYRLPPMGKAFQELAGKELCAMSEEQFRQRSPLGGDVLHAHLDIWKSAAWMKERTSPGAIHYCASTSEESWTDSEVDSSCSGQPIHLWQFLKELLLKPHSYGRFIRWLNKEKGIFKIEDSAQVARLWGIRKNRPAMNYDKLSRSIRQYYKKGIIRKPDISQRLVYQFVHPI
Particulars: protein: recombinant; tags: N-terminal GST; dsDNA, one strand shown. The gist of the method: as §1

For assay [15], the target named is T10, ETV7 (Homo sapiens, UniProt Q9Y603 1-341).
T10 sequence: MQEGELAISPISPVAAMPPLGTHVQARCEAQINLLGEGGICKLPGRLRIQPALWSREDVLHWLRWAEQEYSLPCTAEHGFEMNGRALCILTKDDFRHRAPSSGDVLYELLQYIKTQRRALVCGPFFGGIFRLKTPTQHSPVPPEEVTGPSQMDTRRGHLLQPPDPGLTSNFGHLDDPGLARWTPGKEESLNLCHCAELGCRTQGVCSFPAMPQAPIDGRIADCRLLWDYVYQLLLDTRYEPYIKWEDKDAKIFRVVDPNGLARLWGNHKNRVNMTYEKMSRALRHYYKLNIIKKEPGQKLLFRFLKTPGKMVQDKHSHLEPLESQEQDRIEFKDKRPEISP
The note with it: protein: recombinant; tags: N-terminal GST; dsDNA, one strand shown. The method in brief: as §1

Assay [16] has as its target T11, ELF5 (Homo sapiens, UniProt Q9UKW6-2 1-255).
T11 sequence: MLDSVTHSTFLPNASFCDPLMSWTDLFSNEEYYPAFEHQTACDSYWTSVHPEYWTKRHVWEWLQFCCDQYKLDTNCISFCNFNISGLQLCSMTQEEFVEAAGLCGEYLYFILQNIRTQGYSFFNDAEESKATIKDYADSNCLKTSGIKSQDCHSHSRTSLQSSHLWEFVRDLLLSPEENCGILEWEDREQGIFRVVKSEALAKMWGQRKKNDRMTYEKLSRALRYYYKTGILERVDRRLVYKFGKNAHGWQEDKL
Particulars: protein: recombinant; tags: N-terminal GST; dsDNA, one strand shown. The gist of the method: as §1

The target of assay [17] is T12, ETV3 (Homo sapiens, UniProt P41162-2 1-143).
T12 sequence: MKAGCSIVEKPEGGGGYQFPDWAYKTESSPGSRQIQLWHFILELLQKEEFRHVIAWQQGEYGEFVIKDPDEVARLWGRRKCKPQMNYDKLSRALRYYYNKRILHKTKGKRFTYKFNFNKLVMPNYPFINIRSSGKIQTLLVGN
Particulars: protein: recombinant; tags: N-terminal GST; dsDNA, one strand shown. The method in brief: as §1

Assay [18] deals with ETV6 (Homo sapiens, UniProt P41212 1-452). Particulars: protein: recombinant; tags: N-terminal GST; dsDNA, one strand shown. The method in brief:
as §1

Sequence of ETV5 (P41161 whole entry): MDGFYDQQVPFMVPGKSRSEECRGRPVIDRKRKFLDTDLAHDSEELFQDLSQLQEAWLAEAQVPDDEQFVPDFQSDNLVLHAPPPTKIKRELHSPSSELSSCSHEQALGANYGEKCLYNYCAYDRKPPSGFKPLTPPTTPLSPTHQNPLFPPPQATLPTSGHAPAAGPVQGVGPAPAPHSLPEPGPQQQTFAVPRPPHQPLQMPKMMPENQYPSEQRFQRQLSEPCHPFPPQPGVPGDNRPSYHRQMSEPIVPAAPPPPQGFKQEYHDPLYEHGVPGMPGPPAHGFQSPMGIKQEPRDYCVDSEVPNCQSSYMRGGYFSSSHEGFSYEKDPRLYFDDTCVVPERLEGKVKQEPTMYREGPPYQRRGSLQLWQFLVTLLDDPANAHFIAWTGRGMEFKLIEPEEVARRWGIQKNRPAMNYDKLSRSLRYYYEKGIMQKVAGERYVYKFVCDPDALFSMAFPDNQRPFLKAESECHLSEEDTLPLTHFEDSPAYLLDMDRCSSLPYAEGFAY
Sequence of ETV6 (P41212 whole entry): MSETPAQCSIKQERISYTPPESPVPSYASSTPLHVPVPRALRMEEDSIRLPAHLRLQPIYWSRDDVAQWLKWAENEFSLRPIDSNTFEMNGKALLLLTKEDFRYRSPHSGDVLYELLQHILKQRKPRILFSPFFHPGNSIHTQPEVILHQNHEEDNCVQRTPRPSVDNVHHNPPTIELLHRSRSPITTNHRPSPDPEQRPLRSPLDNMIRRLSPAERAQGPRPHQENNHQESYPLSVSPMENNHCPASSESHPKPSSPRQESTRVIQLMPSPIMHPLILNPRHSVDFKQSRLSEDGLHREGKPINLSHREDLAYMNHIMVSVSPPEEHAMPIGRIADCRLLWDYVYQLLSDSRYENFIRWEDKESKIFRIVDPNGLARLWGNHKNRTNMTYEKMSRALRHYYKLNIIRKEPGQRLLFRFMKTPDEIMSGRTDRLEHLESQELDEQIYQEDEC
Sequence of ETV1 (P50549 whole entry): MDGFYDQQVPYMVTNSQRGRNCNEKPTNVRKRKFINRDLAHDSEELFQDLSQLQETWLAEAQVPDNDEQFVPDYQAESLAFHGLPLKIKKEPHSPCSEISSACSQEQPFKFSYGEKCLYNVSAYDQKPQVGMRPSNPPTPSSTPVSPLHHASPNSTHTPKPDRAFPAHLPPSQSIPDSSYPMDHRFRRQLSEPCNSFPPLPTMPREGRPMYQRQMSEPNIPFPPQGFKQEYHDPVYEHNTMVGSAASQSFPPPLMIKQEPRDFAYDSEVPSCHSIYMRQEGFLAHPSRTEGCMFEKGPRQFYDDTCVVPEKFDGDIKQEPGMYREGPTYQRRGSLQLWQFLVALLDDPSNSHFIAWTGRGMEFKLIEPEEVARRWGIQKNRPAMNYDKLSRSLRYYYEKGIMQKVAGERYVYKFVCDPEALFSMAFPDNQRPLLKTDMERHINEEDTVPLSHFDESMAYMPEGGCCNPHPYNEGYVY
Sequence of HSF1 (Q00613 whole entry): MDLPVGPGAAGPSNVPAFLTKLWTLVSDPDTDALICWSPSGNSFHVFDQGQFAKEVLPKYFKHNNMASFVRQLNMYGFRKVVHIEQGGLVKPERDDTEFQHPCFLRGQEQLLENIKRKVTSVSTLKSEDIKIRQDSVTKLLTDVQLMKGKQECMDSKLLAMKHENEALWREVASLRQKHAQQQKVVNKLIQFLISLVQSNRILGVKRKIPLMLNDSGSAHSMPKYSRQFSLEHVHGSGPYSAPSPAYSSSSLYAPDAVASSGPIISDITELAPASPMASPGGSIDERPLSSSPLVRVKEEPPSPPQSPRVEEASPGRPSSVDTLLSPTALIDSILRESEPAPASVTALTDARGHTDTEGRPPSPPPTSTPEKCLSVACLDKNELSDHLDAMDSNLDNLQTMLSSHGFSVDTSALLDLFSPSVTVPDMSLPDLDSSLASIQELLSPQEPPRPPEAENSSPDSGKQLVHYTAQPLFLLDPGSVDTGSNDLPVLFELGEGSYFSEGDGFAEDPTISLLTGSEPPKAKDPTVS
Sequence of ELF4 (Q99607 whole entry): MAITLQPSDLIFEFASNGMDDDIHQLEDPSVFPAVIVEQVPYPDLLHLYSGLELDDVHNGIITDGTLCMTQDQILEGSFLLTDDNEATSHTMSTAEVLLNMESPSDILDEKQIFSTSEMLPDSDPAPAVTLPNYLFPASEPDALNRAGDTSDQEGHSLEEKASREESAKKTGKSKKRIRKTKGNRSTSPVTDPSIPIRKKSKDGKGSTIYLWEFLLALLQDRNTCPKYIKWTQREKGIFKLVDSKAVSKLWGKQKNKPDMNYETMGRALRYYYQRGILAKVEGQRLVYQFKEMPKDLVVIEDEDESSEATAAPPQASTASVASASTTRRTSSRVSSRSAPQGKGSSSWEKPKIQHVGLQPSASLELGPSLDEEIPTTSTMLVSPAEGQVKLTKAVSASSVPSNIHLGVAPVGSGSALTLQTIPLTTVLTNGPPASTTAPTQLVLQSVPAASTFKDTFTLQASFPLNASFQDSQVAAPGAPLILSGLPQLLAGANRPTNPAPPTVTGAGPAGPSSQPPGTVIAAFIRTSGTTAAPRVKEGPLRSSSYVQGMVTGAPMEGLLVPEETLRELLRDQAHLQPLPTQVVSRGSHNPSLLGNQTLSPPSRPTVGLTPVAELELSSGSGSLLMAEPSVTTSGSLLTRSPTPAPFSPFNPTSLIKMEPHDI
Sequence of CRX (O43186 whole entry): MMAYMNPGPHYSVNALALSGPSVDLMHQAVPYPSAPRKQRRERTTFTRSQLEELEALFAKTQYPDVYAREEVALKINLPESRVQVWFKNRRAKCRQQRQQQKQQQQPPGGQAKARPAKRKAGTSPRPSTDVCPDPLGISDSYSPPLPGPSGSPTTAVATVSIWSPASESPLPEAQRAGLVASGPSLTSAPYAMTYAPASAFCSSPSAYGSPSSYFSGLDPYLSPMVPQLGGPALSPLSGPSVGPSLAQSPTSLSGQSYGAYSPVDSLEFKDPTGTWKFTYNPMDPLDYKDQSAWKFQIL

For TTTAAA, the binding signal in [1] is 1.25 fold enrichment (6-mer frequency, TF over GST control); in assay [2] it was 1.21 fold enrichment (6-mer frequency, TF over GST control); in [3], 1.64 fold enrichment (6-mer frequency, TF over GST control); in [4] it was 1.02 fold enrichment (6-mer frequency, TF over GST control); in assay [5], 1.19 fold enrichment (6-mer frequency, TF over GST control); in assay [6] it was 1.37 fold enrichment (6-mer frequency, TF over GST control). For the same sequence, the binding signal in assay [7] was 1.44 fold enrichment (6-mer frequency, TF over GST control); in assay [8] it was 1.28 fold enrichment (6-mer frequency, TF over GST control); in assay [9], 2.15 fold enrichment (6-mer frequency, TF over GST control); in [10], 1.2 fold enrichment (6-mer frequency, TF over GST control); in assay [11] it was 1.31 fold enrichment (6-mer frequency, TF over GST control); in assay [12], 1.35 fold enrichment (6-mer frequency, TF over GST control). Moreover, the binding signal was 1.26 fold enrichment (6-mer frequency, TF over GST control) in [13]; 1.16 fold enrichment (6-mer frequency, TF over GST control) in assay [14]; 1.36 fold enrichment (6-mer frequency, TF over GST control) in assay [15]; 1.19 fold enrichment (6-mer frequency, TF over GST control) in assay [16]; 1.22 fold enrichment (6-mer frequency, TF over GST control) in assay [17]; 1.27 fold enrichment (6-mer frequency, TF over GST control) in [18].

Values taken from article PMC7862700, “An all-to-all approach to the identification of sequence-specific readers for epigenetic DNA modifications on cytosine”.
